Reference: PubChem BioAssay
Activity calls are given as the source filed them.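 Rule for the calls, unless noted: active = inhibition above 20% together with a positive visual image hit; inconclusive = visual image hit but inhibition not above 20%; inactive = no visual image hit.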 Where a SMILES comes first, the peptide text is derived from it. [ ]: non-standard residue; d: D form. The star is where a group is joined. ξ: configuration not given here. Cbz = O=C(OCc1ccccc1)*; ξK = NCCCCC(N)C(=O)O

Key:
[1] = inhibitors of TNFa-induced NFkB p65 translocation, primary screen, imaging, HUVEC, MLSMR starter and 10KST1 sets (AID 438); details: HUVEC TNFa-induced p65 nuclear translocation; cell count: measured here: nuclei count (cytotoxicity indicator), at 2.08 µM; inhibition: at 2 µM, stronger effect = higher value, 0% TNFa-plus-vehicle, 100% no-TNFa wells;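 note: compound added about 3h40 before a 20 min TNFalpha stimulation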;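 for inhibition: signal is the nuclear over cytoplasmic p65 intensity ratio per well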
[2] = inhibitors of mutant huntingtin aggregation, primary screen, imaging, exon1htt(103Q)mCFP cells, high-content imaging (AID 483;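 active = visual image review flags a hit and inhibition of aggregation exceeds 20%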;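 note: compound exposure lasted 3 days before fixation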;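 for nuclei count: percent of the per-plate median nuclei count of sample wells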); details: exon1htt(103Q)mCFP cell line, aggregate imaging, at 2 µM; inhibition of aggregation: stronger effect = higher value; nuclei count: measured here: cell count, toxicity
[3] = inhibitors of E-selectin induction by TNFa, primary screen, imaging, HUVEC, immunofluorescence, MLSMR starter and 10KST1 sets (AID 487;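 active = visually confirmed hit in the image check and inhibition above 20%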;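 for inhibition: signal is fraction of cell area covered by stained E-selectin grains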;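 for nuclei count: 100% = median nuclei count of all wells on the same plate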); details: HUVEC TNFalpha-induced E-selectin immunofluorescence imaging, at 2 µM; inhibition: stronger effect = higher value; nuclei count: measured here: cell number, toxicity
[4] = biological target: Voltage-gated potassium channel subunit beta-2 (Rattus norvegicus) (UniProt P62483); assay: KvBeta enzyme negative modulators, primary screen, biochemical, NADPH fluorescence (AID 622;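 active = fluorescence slope higher than the sample average by over 3 SD, cut at about -0.22 in these data, passing the limit was not always enough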;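 note: slope of raw intensity against log time taken from 70 to 1610 s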); details: recombinant KvBeta, 4-cyanobenzaldehyde reduction, at 10 µM, stronger effect = higher value
Sequence of Voltage-gated potassium channel subunit beta-2 (Rattus norvegicus) (P62483 whole entry, looked up): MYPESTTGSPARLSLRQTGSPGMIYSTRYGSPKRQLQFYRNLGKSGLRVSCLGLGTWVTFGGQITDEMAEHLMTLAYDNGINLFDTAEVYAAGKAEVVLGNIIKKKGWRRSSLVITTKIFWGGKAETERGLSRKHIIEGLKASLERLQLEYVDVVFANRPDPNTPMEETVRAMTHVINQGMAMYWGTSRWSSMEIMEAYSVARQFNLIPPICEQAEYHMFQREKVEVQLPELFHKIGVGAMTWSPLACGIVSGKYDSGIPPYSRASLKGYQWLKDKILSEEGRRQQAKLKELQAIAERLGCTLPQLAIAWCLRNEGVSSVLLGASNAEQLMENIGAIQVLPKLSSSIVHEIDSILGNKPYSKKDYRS

[5] = biological target: Voltage-gated potassium channel subunit beta-2 (Rattus norvegicus) (UniProt P62483); assay: KvBeta positive modulators, primary screen, biochemical, NADPH fluorescence (AID 623;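 active = NADPH fluorescence slope more negative than the mean of all samples by about 3 SD, 99.7% confidence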;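 note: fluorescence intensity change per second fitted from 20 to 320 s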); details: Recombinant KvBeta, NADPH fluorescence decrease slope, 10 min; at 10 µM; stronger effect = lower value
[6] = biological target: Alpha-2C adrenergic receptor (Homo sapiens) (UniProt P18825); assay: modulators of alpha2C/GIRK thallium flux, primary screen, cell-based, HEK293 alpha2C/GIRK1/2 (AID 624;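 active = fluorescence slope after compound addition differing from the mean of all screened samples at 99.7% confidence, in either direction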;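 note: slope of fluorescence ratio to pre-addition baseline per second over 15 to 24 s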); details: thallium flux BTC fluorescence, at 10 µM, actives lie on both sides
Sequence of Alpha-2C adrenergic receptor (Homo sapiens) (P18825 whole entry, looked up): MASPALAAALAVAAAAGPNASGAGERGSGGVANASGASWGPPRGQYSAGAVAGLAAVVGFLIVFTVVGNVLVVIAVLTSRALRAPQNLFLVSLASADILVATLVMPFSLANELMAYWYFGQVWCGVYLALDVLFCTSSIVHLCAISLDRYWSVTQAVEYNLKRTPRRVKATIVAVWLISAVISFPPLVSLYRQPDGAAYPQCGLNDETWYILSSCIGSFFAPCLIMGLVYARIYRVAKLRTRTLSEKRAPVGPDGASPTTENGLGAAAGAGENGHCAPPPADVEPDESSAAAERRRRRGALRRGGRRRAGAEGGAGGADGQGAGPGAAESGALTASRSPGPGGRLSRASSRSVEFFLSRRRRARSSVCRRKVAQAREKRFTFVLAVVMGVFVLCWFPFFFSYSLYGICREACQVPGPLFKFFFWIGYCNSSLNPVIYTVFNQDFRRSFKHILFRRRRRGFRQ

[7] = inhibitors of Sendai virus-induced IRF3 signaling, primary screen, TLR/RLR signaling modifier project, cell-based, Sendai virus stimulus, luciferase, 10K MLSCN set (AID 602276;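 active = inhibition at or above 50% at 10 µM; inactive = inhibition below 50%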;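 note: firefly luciferase from ISG56 promoter only with Renilla not read in this screen; 0% = Sendai virus plus DMSO and 100% = medium plus DMSO without virus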); details: HEK293 RL24 IRF3 luciferase reporter, at 10 µM, stronger effect = higher value
[8] = inhibitors of poly I:C-induced TLR3 signaling, primary screen, cell-based, poly I:C stimulus, luciferase, 10K MLSCN set (AID 602277;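 active = inhibition of the reporter signal at or above 50%; inactive = inhibition below 50%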); details: HEK293-TLR3 RL24 IRF3 luciferase reporter, at 10 µM, stronger effect = higher value

With `COC(=O)C(CCCCNC(=O)OCc1ccccc1)NC(=O)CN` (centres undefined) (H-Gly-[ξK](Cbz)-OMe) the cell count [1] was 529, the inhibition [1] was -6.5% (inactive) and the inhibition of aggregation [2] was 11.4% (inactive). For the same compound, the nuclei count [2] was 104%, the inhibition [3] was -14% (inactive) and the nuclei count [3] was 71.3%. The fluorescence slope [4] was -0.623 (inactive), the NADPH fluorescence slope [5] was -2.9e-05 (inactive) and the slope [6] was 0.00756 (inactive). The inhibition [7] was 4.8% (inactive) and the inhibition [8] was 6.56% (inactive).
In the case of `Nc1c(S(=O)(=O)c2cccs2)c2nc3ccccc3nc2n1CC1CCCO1` (centres undefined), the cell count [1] is reported as 667, the inhibition [1] is reported as -7.3% (inactive) and the inhibition of aggregation [2] is reported as -6% (inactive). The nuclei count [2] was 117%, the inhibition [3] was -71.1% (inactive) and the nuclei count [3] was 141%. For the same compound, the fluorescence slope [4] was -0.0861 (active), the NADPH fluorescence slope [5] was 2.8e-06 (inactive) and the slope [6] was 0.00409 (inactive). For the same compound, the inhibition [7] was 10.7% (inactive) and the inhibition [8] was 35.1% (inactive).
For `COc1ccccc1CNC(=O)CCNC(=O)Cn1ccc2ccccc2c1=O`, the cell count [1] was 749, the inhibition [1] was -23.7% (inactive) and the inhibition of aggregation [2] was 8.2% (inactive). For the same compound, the nuclei count [2] was 107%, the inhibition [3] was -16.3% (inactive) and the nuclei count [3] was 116%. The fluorescence slope [4] was 0.0111 (inactive), the NADPH fluorescence slope [5] was -1.6e-05 (inactive) and the slope [6] was 0.00394 (inactive). The inhibition [7] was 7.16% (inactive) and the inhibition [8] was 6.29% (inactive).
For `Cc1nn(C)c(C)c1NC(=O)CCSc1nc(-c2ccco2)cc(C(F)(F)F)n1`, the cell count [1] was 491, the inhibition [1] was -2.2% (inactive) and the inhibition of aggregation [2] was 10.3% (inactive). The nuclei count [2] was 108%, the inhibition [3] was 23.6% (inactive) and the nuclei count [3] was 100%. The fluorescence slope [4] was -0.432 (inactive), the NADPH fluorescence slope [5] was -6.1e-05 (inactive) and the slope [6] was 0.00599 (inactive). For the same compound, the inhibition [7] was 4.67% (inactive) and the inhibition [8] was -10.1% (inactive).
For `O=C(CSc1nnc(-c2ccncc2)n1-c1ccc(F)cc1)NC(=O)NCc1ccco1`, the cell count [1] was 537, the inhibition [1] was -13.7% (inactive) and the inhibition of aggregation [2] was -9.8% (inactive). The nuclei count [2] was 100%, the inhibition [3] was -65.7% (inactive) and the nuclei count [3] was 149%. The fluorescence slope [4] was -0.46 (inactive), the NADPH fluorescence slope [5] was -0.000317 (inactive) and the slope [6] was 0.00513 (inactive). For the same compound, the inhibition [7] was 10.1% (inactive) and the inhibition [8] was 15.2% (inactive).
For `COc1ccc(C2c3sc(=O)[nH]c3SC3C4CCC(C4)C23)cc1` (centres undefined), the cell count [1] was 573, the inhibition [1] was -7.6% (inactive) and the inhibition of aggregation [2] was -14% (inactive). For the same compound, the nuclei count [2] was 93.8%, the inhibition [3] was -69.5% (inactive) and the nuclei count [3] was 106%. The fluorescence slope [4] was -0.53 (inactive), the NADPH fluorescence slope [5] was 3.9e-05 (inactive) and the slope [6] was 0.00413 (inactive). The inhibition [7] was -5.3% (inactive) and the inhibition [8] was 9.16% (inactive).
With `O=c1c2cc(N3CCOCC3)ccc2[nH]c(=S)n1CCCN1CCCCC1` the cell count [1] was 522, the inhibition [1] was 6.2% (inactive) and the inhibition of aggregation [2] was -8.5% (inactive). For the same compound, the nuclei count [2] was 121%, the inhibition [3] was -2.6% (inactive) and the nuclei count [3] was 106%. The fluorescence slope [4] was -0.0837 (active), the NADPH fluorescence slope [5] was 8.7e-06 (inactive) and the slope [6] was 0.00508 (inactive). For the same compound, the inhibition [7] was -10.1% (inactive) and the inhibition [8] was 23.3% (inactive).
With `CSCCC(C(=O)Nc1ccc2c(c1)OCO2)N1C(=O)c2ccccc2C1=O` (centres undefined) the cell count [1] was 632, the inhibition [1] was 3.8% (inactive) and the inhibition of aggregation [2] was -16.3% (inactive). For the same compound, the nuclei count [2] was 96.3%, the inhibition [3] was -138% (inactive) and the nuclei count [3] was 107%. The fluorescence slope [4] was -0.61 (inactive), the NADPH fluorescence slope [5] was -7.2e-06 (inactive) and the slope [6] was 0.006 (inactive). For the same compound, the inhibition [7] was 9.29% (inactive) and the inhibition [8] was 22% (inactive).
In the case of `CCOC(=O)N1CCC(N(C(=O)Nc2cccc(OC)c2)C(C)CC)CC1` (centres undefined), the cell count [1] is reported as 534, the inhibition [1] is reported as -4.4% (inactive) and the inhibition of aggregation [2] is reported as -16.1% (inactive). The nuclei count [2] was 44%, the inhibition [3] was -60.6% (inactive) and the nuclei count [3] was 98.9%. The fluorescence slope [4] was -0.513 (inactive), the NADPH fluorescence slope [5] was -3.9e-05 (inactive) and the slope [6] was 0.00561 (inactive). The inhibition [7] was 12.2% (inactive) and the inhibition [8] was 11.5% (inactive).
With `CCc1[nH]nc2c1C(c1ccncc1)C(C#N)=C(N)O2` (centres undefined) the cell count [1] was 355, the inhibition [1] was 2.9% (inactive) and the inhibition of aggregation [2] was -6% (inactive). For the same compound, the nuclei count [2] was 109%, the inhibition [3] was -29.1% (inactive) and the nuclei count [3] was 123%. For the same compound, the fluorescence slope [4] was -0.507 (inactive), the NADPH fluorescence slope [5] was -3.3e-05 (inactive) and the slope [6] was 0.00643 (inactive). The inhibition [7] was -2.35% (inactive) and the inhibition [8] was 3.94% (inactive).
With `COC1CCCCC1Nc1cccc(SC)c1` (centres undefined) the cell count [1] was 411, the inhibition [1] was 0.6% (inactive) and the inhibition of aggregation [2] was -6.7% (inactive). The nuclei count [2] was 90.9%, the inhibition [3] was -65.5% (inactive) and the nuclei count [3] was 120%. For the same compound, the fluorescence slope [4] was -0.414 (inactive), the NADPH fluorescence slope [5] was -2.4e-05 (inactive) and the slope [6] was 0.0037 (inactive). The inhibition [7] was 12.1% (inactive) and the inhibition [8] was 19.8% (inactive).
With `COc1ccc(C(=O)Nc2ccc(C)cn2)c(OC)c1` the cell count [1] was 283, the inhibition [1] was 14.7% (inactive) and the inhibition of aggregation [2] was -14.1% (inactive). The nuclei count [2] was 79%, the inhibition [3] was -3.2% (inactive) and the nuclei count [3] was 101%. For the same compound, the fluorescence slope [4] was -0.469 (inactive), the NADPH fluorescence slope [5] was -3.9e-05 (inactive) and the slope [6] was 0.00731 (inactive). For the same compound, the inhibition [7] was -3.57% (inactive) and the inhibition [8] was 53.3% (active).
In the case of `CCOc1nc(-c2ccccc2)ccc1-c1noc(-c2ccc(OC)c(OC)c2)n1`, the cell count [1] is reported as 418, the inhibition [1] is reported as 11.7% (inactive) and the inhibition of aggregation [2] is reported as -27.9% (inactive). The nuclei count [2] was 99.7%, the inhibition [3] was -27% (inactive) and the nuclei count [3] was 107%. For the same compound, the fluorescence slope [4] was -0.385 (inactive), the NADPH fluorescence slope [5] was 5.6e-06 (inactive) and the slope [6] was 0.0092 (inactive). The inhibition [7] was 8.22% (inactive) and the inhibition [8] was 9.49% (inactive).
With `C=CCN(C(=O)CNC(=O)c1ccco1)C(C(=O)NC1CCCCC1)c1ccccc1F` (centres undefined) the cell count [1] was 398, the inhibition [1] was -1.6% (inactive) and the inhibition of aggregation [2] was 18.6% (inactive). The nuclei count [2] was 106%, the inhibition [3] was 5.7% (inactive) and the nuclei count [3] was 101%. For the same compound, the fluorescence slope [4] was -0.612 (inactive), the NADPH fluorescence slope [5] was 1.7e-06 (inactive) and the slope [6] was 0.00581 (inactive). The inhibition [7] was -3.24% (inactive) and the inhibition [8] was 10.3% (inactive).
